Data taken from PubChem BioAssay (NCATS).
A number with no mark means an inactive call. Inconclusive results are not listed. The source made the active and inactive calls. Unless noted, calls follow the shape of the dose curve; as a rule, active = well fitted curve in the direction sought with a large enough effect; inconclusive = small, poorly fitted or top-dose-only effect, or another doubt; inactive = no such curve, though single readings can be large; an effect the other way counts as inactive or inconclusive.

Tests used:
[1] = target: Transient receptor potential cation channel subfamily V member 1 (Homo sapiens) (UniProt Q8NER1); assay: HTS Assay for Compounds that Act as Enhancers of the Vanilloid Receptor 1 (AID 488979); also: 0% is about no effect
Chain of Transient receptor potential cation channel subfamily V member 1 (Homo sapiens) (Q8NER1 whole entry, looked up): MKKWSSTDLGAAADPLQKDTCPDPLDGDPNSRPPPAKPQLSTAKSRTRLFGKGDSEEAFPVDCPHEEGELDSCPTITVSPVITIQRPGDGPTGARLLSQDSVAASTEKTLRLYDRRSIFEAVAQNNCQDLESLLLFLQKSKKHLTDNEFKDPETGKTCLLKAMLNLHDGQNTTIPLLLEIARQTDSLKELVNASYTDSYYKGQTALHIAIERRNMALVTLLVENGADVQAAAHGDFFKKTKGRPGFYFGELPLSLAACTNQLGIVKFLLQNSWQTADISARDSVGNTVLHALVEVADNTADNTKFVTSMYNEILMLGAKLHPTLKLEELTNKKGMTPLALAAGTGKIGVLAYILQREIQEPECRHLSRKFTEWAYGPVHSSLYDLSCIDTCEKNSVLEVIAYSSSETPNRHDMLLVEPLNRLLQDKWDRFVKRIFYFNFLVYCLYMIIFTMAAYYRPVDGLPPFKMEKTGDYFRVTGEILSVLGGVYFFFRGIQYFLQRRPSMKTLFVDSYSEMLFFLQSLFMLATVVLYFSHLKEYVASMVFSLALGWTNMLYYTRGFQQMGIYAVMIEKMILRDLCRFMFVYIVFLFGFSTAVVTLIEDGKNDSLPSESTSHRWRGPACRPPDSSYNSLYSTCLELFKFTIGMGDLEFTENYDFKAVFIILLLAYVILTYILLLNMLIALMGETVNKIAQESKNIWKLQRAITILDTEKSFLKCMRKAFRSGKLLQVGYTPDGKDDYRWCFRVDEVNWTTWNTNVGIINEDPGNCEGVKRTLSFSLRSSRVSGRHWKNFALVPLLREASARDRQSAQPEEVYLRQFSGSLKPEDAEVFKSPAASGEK
How it was run: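 TRPV1 cells loaded with Fluo-8 calcium dye; compound added and Ca2+ signal (ex 480/em 520 nm) followed 3 min, then capsaicin at EC20 added and read 2 more min to detect enhancement.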

[2] = target: Thyrotropin receptor (Homo sapiens) (UniProt P16473); assay: qHTS Assay for Antagonists of the Thyroid Stimulating Hormone Receptor (AID 488980);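 also: TSHR-transfected HEK293 cells stimulated with TSH at EC80 of 4 nM; series mostly up to about 58 µM; 0% is about no effect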
Chain of Thyrotropin receptor (Homo sapiens) (P16473 whole entry, looked up): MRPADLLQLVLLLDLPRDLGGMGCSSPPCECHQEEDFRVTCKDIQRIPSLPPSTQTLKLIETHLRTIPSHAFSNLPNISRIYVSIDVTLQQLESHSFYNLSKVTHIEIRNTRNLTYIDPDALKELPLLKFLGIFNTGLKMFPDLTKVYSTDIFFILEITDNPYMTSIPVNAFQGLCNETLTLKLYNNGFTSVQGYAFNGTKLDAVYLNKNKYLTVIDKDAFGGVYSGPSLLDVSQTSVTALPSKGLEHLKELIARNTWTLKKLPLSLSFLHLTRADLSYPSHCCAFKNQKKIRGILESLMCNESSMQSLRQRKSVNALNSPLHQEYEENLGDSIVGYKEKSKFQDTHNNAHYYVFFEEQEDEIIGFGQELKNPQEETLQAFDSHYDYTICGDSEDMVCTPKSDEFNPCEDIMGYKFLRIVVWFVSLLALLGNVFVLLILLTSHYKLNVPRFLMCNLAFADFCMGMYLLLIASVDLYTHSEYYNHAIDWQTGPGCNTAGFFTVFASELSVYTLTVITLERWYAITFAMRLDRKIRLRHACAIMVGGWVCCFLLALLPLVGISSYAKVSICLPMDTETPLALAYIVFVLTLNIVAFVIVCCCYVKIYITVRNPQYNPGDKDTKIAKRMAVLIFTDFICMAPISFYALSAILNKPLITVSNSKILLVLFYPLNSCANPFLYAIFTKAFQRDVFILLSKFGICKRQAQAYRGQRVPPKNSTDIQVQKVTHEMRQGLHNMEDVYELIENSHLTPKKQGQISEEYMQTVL
Excerpt: TSH is an alpha/beta heterodimeric glycoprotein hormone secreted from the anterior pituitary gland which belongs to the glycoprotein hormone family. The actions of TSH are mediated by a seven-transmembrane receptor, which upon TSH binding couples preferentially to the G-alpha (s) protein (Gs), resulting in activation of adenylate cyclase and increase in cyclic adenosine 3', 5' monophosphate (cAMP). The TSH receptor (THSR) is mainly expressed in thyroid follicular cells and regulates their growth and function. This cell based assay was conducted on a TSHR transfected HEK 293 cell line, measuring cAMP stimulation using antibody-based Homogeneous Time Resolved Fluorescence (HTRF).
Our goal is to identify small molecules that will inhibit (antagonize) the thyroid-stimulating hormone receptor (TSHR), a member of the 7 transmembrane-spanning receptor (7TMR) family of cell surface receptors. TSHR-mediated hyperthyroidism is important in thyroid pathology. The development of small molecule antagonists of TSHR may lead to therapeutic approaches for TSHR-mediated hyperthyroidism caused by constitutively activating mutations or stimulating auto-antibodies associated with Graves' disease. […]

[3] = target: Thyrotropin-releasing hormone receptor (Homo sapiens) (UniProt P34981); assay: qHTS for Small Molecule Agonists and Allosteric Enhancers of Human TRH Receptor: Validation Screen for Agonists (AID 493127;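 active = calcium activation more than 3 SD above the typical response in the agonist read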;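 also: intracellular calcium rise by fluo-8 fluorescence before TRH EC20 addition; 0% is about no effect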); conditions: TRH receptor agonist cell assay; at 2 µM; stronger effect = higher value
How it was run: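 Gq-coupled calcium mobilization in TRHR cells after compound addition, monitored kinetically with fluo-8 dye on an FDSS reader.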

[4] = target: ATP-dependent 6-phosphofructokinase (Trypanosoma brucei brucei) (UniProt O15648); assay: qHTS Assay to Find Inhibitors of T. brucei phosphofructokinase: hit validation (AID 492961); also: series mostly up to about 51 µM; % is scaled to controls: 0 for no effect and ±100 for the full control effect
Chain of ATP-dependent 6-phosphofructokinase (Trypanosoma brucei brucei) (O15648 whole entry, looked up): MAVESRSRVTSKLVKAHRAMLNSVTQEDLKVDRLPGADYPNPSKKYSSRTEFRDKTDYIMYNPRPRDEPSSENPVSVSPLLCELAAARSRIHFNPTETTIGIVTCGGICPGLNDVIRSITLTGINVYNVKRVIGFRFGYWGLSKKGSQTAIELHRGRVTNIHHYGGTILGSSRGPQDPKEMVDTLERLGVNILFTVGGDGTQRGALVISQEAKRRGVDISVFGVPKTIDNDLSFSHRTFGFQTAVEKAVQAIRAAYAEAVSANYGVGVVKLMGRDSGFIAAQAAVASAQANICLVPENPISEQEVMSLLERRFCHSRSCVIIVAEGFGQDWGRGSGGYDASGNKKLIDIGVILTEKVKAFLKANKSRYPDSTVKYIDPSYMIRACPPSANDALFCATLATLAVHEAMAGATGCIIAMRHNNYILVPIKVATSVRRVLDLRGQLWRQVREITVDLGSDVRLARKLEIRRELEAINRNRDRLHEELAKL
How it was run: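 Luminescence from ADP-Glo reports ADP generated as T. brucei PFK (1.25 nM) phosphorylates 0.5 mM fructose-6-phosphate using 0.1 mM ATP. Reactions ran 45 min at room temperature, pH 8.0.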

[5] = target: Methanococcus maripaludis chaperonin (MmCpn) (UniProt Q6LX38); assay: High-Throughput Screening for Modulators of Cytosolic Chaperonin Activity: MmCpn Primary Screen (AID 488978);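 also: 50 nM MmCpn enzyme hydrolysing 30 µM ATP at 37 °C; 0% is about no effect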
Chain of Methanococcus maripaludis chaperonin (MmCpn) (Q6LX38 1-543): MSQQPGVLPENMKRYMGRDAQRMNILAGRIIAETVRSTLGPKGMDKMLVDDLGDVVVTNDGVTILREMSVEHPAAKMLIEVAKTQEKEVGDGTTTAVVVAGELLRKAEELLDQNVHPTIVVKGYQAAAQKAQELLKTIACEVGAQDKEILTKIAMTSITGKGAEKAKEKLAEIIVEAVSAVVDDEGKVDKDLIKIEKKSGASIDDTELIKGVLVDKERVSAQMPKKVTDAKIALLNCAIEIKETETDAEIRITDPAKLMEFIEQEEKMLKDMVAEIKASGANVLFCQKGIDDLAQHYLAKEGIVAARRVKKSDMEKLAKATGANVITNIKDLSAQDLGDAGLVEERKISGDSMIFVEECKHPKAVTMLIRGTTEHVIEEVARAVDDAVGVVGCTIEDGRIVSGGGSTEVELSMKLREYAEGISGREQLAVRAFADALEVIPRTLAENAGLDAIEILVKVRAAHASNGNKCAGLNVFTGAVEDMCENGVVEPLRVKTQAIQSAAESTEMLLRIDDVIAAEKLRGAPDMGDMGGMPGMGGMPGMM
How it was run: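 ADP formation read by HTRF Transcreener, 665/590 nm emission after 320 nm excitation. Enzyme: archaeal chaperonin at 50 nM final; substrate ATP 30 uM final; 10 min, 37C, after 5 min compound preincubation at RT.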

[6] = target: D(1A) dopamine receptor (Homo sapiens) (UniProt P21728); assay: HTS Assay for Allosteric Agonists of the Human D1 Dopamine Receptor: Primary Screen for Agonists (AID 488981); also: 0% is about no effect
Chain of D(1A) dopamine receptor (Homo sapiens) (P21728 whole entry, looked up): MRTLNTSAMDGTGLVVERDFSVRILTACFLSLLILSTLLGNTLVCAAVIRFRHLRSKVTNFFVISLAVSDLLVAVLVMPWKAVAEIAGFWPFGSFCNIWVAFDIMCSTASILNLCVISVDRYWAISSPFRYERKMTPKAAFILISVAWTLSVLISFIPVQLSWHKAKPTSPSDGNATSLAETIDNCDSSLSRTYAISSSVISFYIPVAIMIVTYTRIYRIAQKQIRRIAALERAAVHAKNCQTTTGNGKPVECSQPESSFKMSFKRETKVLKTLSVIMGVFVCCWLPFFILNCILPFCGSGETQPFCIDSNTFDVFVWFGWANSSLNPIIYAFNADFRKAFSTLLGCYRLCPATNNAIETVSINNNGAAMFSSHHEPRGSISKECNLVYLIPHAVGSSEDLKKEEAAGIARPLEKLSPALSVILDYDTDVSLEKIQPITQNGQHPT
How it was run: (§1)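 Tetracycline-induced HEK293 Trex D1 cells with forced coupling to calcium, loaded with no-wash calcium dye; kinetic fluorescence read 180 s after compound addition for agonism, then a further 180 s after an EC20 dopamine challenge for potentiation.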

[7] = target: D(1A) dopamine receptor (Homo sapiens) (UniProt P21728); assay: HTS Assay for Allosteric Agonists of the Human D1 Dopamine Receptor: Primary Screen for Potentiators (AID 488982); also: 0% is about no effect
How it was run: as §1

[8] = target: D(1A) dopamine receptor (Homo sapiens) (UniProt P21728); assay: HTS Assay for Allosteric Agonists of the Human D1 Dopamine Receptor: Primary Screen for Antagonists (AID 488983);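 also: calcium flux response to an EC80 dopamine challenge measured with no-wash dye; % is scaled to controls: 0 for no effect and ±100 for the full control effect; nearly all actives have a fitted effect of over 65% in size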
Excerpt: Dopamine receptors (DARs) are involved in the etiology and/or therapy of a number of neuropsychiatric and endocrine disorders. For instance, all receptor-based antiparkinsonian drugs work via stimulating the […] DAR subtype whereas all FDA-approved antipsychotic agents are antagonists of this receptor. […] There are three different types of allosteric modulators that we are seeking, two of which will stimulate or augment receptor signaling, allosteric agonists and potentiators, while the third, allosteric antagonists, will attenuate receptor signaling. The present primary screening assay measures compound agonism by tracking calcium flux in a […], inducible Hek293 Trex D1 cell line.
Freshly passaged cells are plated in 1536 well black, clear bottom plates at a density of 4000 cells/well in 3 ul of complete media containing 1x tetracycline inducer. After an overnight incubation at […] in 5% CO2, cells are loaded with 2 ul of the no wash Calcium Assay Kit (ABD Bioquest) and incubated at room temperature for 30 to 90 minutes. […] The plate is measured for kinetically at 1 cycle/sec for 180 seconds and is considered to be the agonist portion of the assay (eg, compounds which activate a positive calcium response during this portion are flagged as potential agonists). Following the 180 second read, 1 ul of an EC80 of dopamine is delivered by an onboard pipette head. […]

[9] = qHTS for Inhibitors of Cell Surface uPA Generation: Validation Assay (AID 493164);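 also: RAW 264.7 macrophage cells exposed to compound for 18 h; 0% is about no effect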
How it was run: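 RAW 264.7, 4000 cells/well, o/n plating; cpd 7-pt 1:5 dilution 2.45 nM–38.3 uM final; 18 h, 37 C/5% CO2; ATP-Lite, 5 s luminescence exposure.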

[10] = target: ATPase family AAA domain-containing protein 5 (Homo sapiens) (UniProt Q96QE3); assay: Validation screen for small molecules that inhibit ELG1-dependent DNA repair in human embryonic kidney (HEK293T) cells expressing luciferase-tagged ELG1 (AID 493107);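 also: cells co-treated with the DNA-damaging agent 5-fluorouridine alongside compound; series mostly up to about 46 µM; % is scaled to controls: 0 for no effect and ±100 for the full control effect; inhibitors lower the ELG1-luciferase luminescence signal; nearly all actives have a fitted effect of over 70% in size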
Chain of ATPase family AAA domain-containing protein 5 (Homo sapiens) (Q96QE3 whole entry, looked up, the tested form may be a part): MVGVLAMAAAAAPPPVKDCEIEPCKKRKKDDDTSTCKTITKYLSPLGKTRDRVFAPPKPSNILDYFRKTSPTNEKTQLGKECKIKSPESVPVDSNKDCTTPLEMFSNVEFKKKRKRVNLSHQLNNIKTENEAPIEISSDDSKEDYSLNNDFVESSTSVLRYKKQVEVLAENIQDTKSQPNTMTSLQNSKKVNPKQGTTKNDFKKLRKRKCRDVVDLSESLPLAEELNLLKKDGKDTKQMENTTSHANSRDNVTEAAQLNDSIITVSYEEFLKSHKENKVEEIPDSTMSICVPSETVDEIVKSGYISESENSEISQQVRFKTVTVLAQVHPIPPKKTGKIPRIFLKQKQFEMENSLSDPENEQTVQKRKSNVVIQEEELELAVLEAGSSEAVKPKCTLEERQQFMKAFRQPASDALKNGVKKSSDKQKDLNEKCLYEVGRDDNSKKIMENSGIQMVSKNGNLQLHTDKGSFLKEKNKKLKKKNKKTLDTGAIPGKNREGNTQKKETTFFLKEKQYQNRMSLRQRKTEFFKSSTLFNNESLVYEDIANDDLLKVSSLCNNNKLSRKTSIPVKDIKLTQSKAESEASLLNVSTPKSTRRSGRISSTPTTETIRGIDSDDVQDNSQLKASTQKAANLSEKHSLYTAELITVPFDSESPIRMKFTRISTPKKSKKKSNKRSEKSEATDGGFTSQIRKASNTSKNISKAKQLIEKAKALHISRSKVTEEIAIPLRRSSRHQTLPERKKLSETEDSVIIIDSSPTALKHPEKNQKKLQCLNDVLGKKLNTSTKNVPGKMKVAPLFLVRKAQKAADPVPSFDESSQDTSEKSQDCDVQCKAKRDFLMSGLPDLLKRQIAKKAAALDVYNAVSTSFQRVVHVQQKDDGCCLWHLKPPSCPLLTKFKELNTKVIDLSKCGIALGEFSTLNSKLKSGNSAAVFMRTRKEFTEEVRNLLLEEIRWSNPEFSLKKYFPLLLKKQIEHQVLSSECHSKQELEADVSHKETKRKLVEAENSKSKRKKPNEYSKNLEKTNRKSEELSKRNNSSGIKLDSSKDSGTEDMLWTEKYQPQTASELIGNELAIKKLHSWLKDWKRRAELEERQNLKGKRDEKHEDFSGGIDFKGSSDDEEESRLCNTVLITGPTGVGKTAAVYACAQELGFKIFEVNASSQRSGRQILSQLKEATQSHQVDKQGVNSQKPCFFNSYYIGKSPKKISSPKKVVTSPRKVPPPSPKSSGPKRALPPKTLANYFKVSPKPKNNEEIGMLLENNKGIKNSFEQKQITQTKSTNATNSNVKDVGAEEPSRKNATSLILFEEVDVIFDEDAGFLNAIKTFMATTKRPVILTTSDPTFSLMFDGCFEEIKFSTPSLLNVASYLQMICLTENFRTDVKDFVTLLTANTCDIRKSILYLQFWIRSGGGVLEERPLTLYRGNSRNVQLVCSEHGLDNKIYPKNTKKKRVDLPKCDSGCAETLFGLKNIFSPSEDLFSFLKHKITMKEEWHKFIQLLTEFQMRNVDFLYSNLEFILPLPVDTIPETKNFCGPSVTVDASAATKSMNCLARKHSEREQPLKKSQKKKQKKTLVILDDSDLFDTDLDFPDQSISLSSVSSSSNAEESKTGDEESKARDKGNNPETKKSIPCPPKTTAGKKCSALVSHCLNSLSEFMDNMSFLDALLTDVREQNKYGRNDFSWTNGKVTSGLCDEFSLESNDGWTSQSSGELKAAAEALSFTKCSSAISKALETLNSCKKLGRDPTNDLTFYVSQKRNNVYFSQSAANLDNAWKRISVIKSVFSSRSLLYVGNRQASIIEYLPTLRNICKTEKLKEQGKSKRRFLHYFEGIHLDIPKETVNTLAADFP
How it was run: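 Quantitative HTS in HEK293T cells carrying luciferase-tagged ELG1, stimulated with 5-fluorouridine alongside compound for 16 hr. Loss of luciferase signal marks inhibition of ELG1 response.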

## CCNC(=O)[C@H]1O[C@@H](n2cnc3c(N)nc(NCCc4ccc(CCC(=O)O)cc4)nc32)[C@H](O)[C@H]1O
[1]
  outcome: inactive
[2]
  outcome: inactive
[3]
  activation: 0.188%

## COc1c(C)c2c(c(O)c1CC=C(C)CCC(=O)OCCN1CCOCC1)C(=O)OC2
[4]
  outcome: inactive

## NS(=O)(=O)c1cc(Cl)c(Cl)c(S(N)(=O)=O)c1
[4]
  outcome: inactive

## C=CCc1cccc(C=NNC(=O)CN2CCN(Cc3ccccc3)CC2)c1O
[5]
  outcome: inactive
[6]
  outcome: inactive
[7]
  outcome: inactive
[8]
  outcome: inactive
[9]
  outcome: inactive

## Clc1ccc(COC(Cn2ccnc2)c2ccc(Cl)cc2Cl)c(Cl)c1 (stereo not drawn)
[4]
  outcome: inactive

## COc1ccnc(CS(=O)c2nc3ccc(OC(F)F)cc3[nH]2)c1OC (stereo not drawn)
[4]
  outcome: inactive

## CN1CC(=O)N2C(Cc3c([nH]c4ccccc34)[C@H]2c2ccc3c(c2)OCO3)C1=O (stereo partly drawn)
[4]
  outcome: inactive

## N#CC(c1ccc(Cl)cc1)c1c(Cl)cc(-n2ncc(=O)[nH]c2=O)cc1Cl (stereo not drawn)
[4]
  outcome: inactive

## CS(=O)(=O)c1ccc(C2=C(c3ccccc3)C(=O)OC2)cc1
[4]
  outcome: inactive

## C[C@H]1O[C@@H](n2cc(F)c(=O)[nH]c2=O)[C@H](O)[C@H]1O
[5]
  outcome: inactive
[6]
  outcome: inactive
[7]
  outcome: inactive
[8]
  outcome: inactive
[10]
  outcome: inactive
[9]
  outcome: inactive

## O=C(O)c1nc(=O)[nH]c(=O)[nH]1
[4]
  outcome: inactive

## CN1CCN2c3ncccc3Cc3ccccc3C2C1 (stereo not drawn)
[4]
  outcome: inactive

## CC(C)CN(C[C@@H](O)[C@H](Cc1ccccc1)NC(=O)O[C@H]1CO[C@H]2OCC[C@H]21)S(=O)(=O)c1ccc(N)cc1
[4]
  outcome: inactive

## COc1cc2c(cc1OC)CC(=O)N(CCCN(C)C[C@H]1Cc3cc(OC)c(OC)cc31)CC2
[4]
  outcome: inactive

## NCC1CCC(C(=O)O)CC1 (stereo not drawn)
[4]
  outcome: inactive

## N#Cc1c(N(CC(=O)O)CC(=O)O)sc(C(=O)O)c1CC(=O)O
[4]
  outcome: inactive

## O=C1C(CCC(O)c2ccc(F)cc2)C(c2ccc(O)cc2)N1c1ccc(F)cc1 (stereo not drawn)
[4]
  outcome: inactive
